The list is not random: actives were taken first. Their share in the collection is about 12%.
BAZ2B block: qHTS Assay for Inhibitors of BAZ2B. AlphaScreen BAZ2B-H3K14Ac peptide displacement. Potency, µM (top dose mostly 114 µM), most hits filed as inhibitors. actives 4.4% (n = 360,000). AID 504333, 2011; further: nearly all actives have a fitted effect of over 60% in size
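BAZ2B 50 nM plus b-H3(5-23)K14Ac 50 nM, PBS pH 7.4/0.01% Tween-20, 30 min RT; compound added (max 110 uM), 30 min RT; streptavidin donor/Ni-chelate acceptor beads 10 ug/mL final, 20 min dark; AlphaScreen read.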
HP1b chromo inh: HTS for Inhibitors of HP1-beta Chromodomain Interactions with Methylated Histone Tails. actives 0.56% (n = 390,000). Potency, µM (highest dose often 114 µM), usual class: inhibitors. Chromobox protein homolog 1 (Homo sapiens), P83916. AlphaScreen HP1-beta / biotin-H3K9me3 peptide binding; further: nearly all actives have a fitted effect of over 70% in size
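HP1-beta protein (50 nM final) preincubated 30 min at room temperature with biotinylated H3(1-18)K9me3 peptide (50 nM) in PBS pH 7.4, 0.01% Tween-20, then compound added for 30 min. AlphaScreen streptavidin donor/nickel chelate acceptor beads (10 ug/mL final), 30 min dark, luminescence read.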
Sfp inh: qHTS Assay for Inhibitors of Bacillus subtilis Sfp phosphopantetheinyl transferase (PPTase); 4'-phosphopantetheinyl transferase ffp (Bacillus subtilis), Q9F4F7; Biochemical Sfp PPTase activity, qHTS; Potency, µM, actives largely listed as inhibitors; actives 3.5% (n = 310,000); AID 1490, 2009;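 further: the enzyme is Sfp with the accession as filed and its product quenches rhodamine fluorescence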
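Sfp 15 nM + cpd, 15 min RT; start w/ rhodamine-CoA 5 uM, BHQ-2-YbbR 12.5 uM (final); 50 mM Hepes pH 7.6, 10 mM MgCl2, 0.01% NP-40, 0.01% BSA; read 525/598 nm at 0 and 30 min.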
JMJD2A Tudor: qHTS Assay for Inhibitors of JMJD2A-Tudor Domain; Lysine-specific demethylase 4A (Homo sapiens), O75164; AlphaScreen JMJD2A-Tudor / H3K4me3 peptide binding; Potency, µM (doses to about 114 µM), actives largely listed as inhibitors; actives 4.4% (n = 390,000); AID 504339, 2011; further: nearly all actives have a fitted effect of over 50% in size
G9a block: qHTS Assay for Inhibitors of Histone Lysine Methyltransferase G9a | Histone-lysine N-methyltransferase EHMT2 (Homo sapiens), Q96KQ7 | Potency, µM (series often up to 102 µM), most hits filed as inhibitors | actives 8.8% (n = 350,000) | G9a H3K9 monomethylation, AlphaScreen, 2 h; further: nearly all actives have a fitted effect of over 75% in size
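Quantitative HTS format: methyltransferase activity on a biotin-tagged H3K9 peptide is measured by AlphaScreen, using a rabbit anti-monomethyl-H3K9 antibody with streptavidin donor and anti-IgG acceptor beads. Final levels are 20 nM enzyme, 500 nM peptide, 20 uM SAM; 2 h RT.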
PLK1 PBD inh: qHTS for Inhibitors of PLK1-PDB (polo-like kinase 1 - polo-box domain): Primary Screen | Potency, µM, most hits filed as inhibitors | actives 2.8% (n = 360,000) | Plk1 PBD binding of FITC phosphopeptide, fluorescence polarization; further: series mostly up to about 57 µM; nearly all actives have a fitted effect of over 65% in size
Of the large screens only hits and unclear results are named; the others gave an inactive call; ! = a repeat was not active. The call rests on the fitted dose curve; in most records, active means well fitted curve in the direction sought with a large enough effect; inconclusive means small, poorly fitted or top-dose-only effect, or another doubt; inactive means no such curve, though single readings can be large; an effect the other way counts as inactive or inconclusive.

O=C(CNC1CCCCC1)N1CCC2(CC1)OCCO2	BAZ2B block inconclusive, HP1b chromo inh inconclusive, JMJD2A Tudor 3.16µM, G9a block 35.5µM
COC(=O)C1=C(N)Oc2cc(C)oc(=O)c2C12C(=O)Nc1ccccc12 (configuration not stated)	JMJD2A Tudor inconclusive, PLK1 PBD inh 24µM (no result: BAZ2B block)
COC(=O)C1=C(c2ccc(OCc3ccccc3)cc2)C[C@@H]2CC[C@H]1N2C(=O)NCc1ccc(N(C)C)cc1	BAZ2B block 8.91µM, JMJD2A Tudor inconclusive (no result: Sfp inh)
COc1ccc(Cn2c(=O)oc3ccc(C)cc32)cc1OC	none
C[N+](C)(C)CC(=O)O	G9a block 39.8µM! (no result: Sfp inh)
Cc1ccc(C(=O)Oc2cc(N)n(S(=O)(=O)c3ccc(F)cc3)n2)cc1	none
O=C1/C(=C/c2ccncc2)N2CCC1CC2	none
S=c1[nH]nc(-c2cccs2)n1C1CCCCC1	Sfp inh inconclusive, JMJD2A Tudor 6.3µM (no result: G9a block)
CN1C(=O)C(Cc2c[nH]c3ccccc23)C(=O)N(C)C1=O	Sfp inh 39.8µM, G9a block 12.6µM (no result: HP1b chromo inh, JMJD2A Tudor, PLK1 PBD inh)
C=C(C)C1CNC(C(=O)O)C1CC(=O)O (configuration not stated)	none (no result: BAZ2B block, HP1b chromo inh, JMJD2A Tudor, G9a block, PLK1 PBD inh)
CCN(CC)P(=O)(Nc1ccc(Br)cc1)c1c(C)nn(CCC#N)c1NC(=O)c1ccc(Cl)cc1 (configuration not stated)	none
N#CC(C#N)=NNc1cccc(Cl)c1	Sfp inh 56.2µM (no result: BAZ2B block, HP1b chromo inh, JMJD2A Tudor, G9a block, PLK1 PBD inh)
COC(=O)c1ccc(COC(=O)c2nn(C)c(=O)c3ccccc23)cc1	none
O=C(Nc1ccc(Oc2ccc(Cl)cc2)c(Cl)c1)c1cc(I)cc(I)c1O	BAZ2B block inconclusive, JMJD2A Tudor 79µM, G9a block inconclusive, PLK1 PBD inh inconclusive
C[N+](C)(C)CC(=O)[O-]	none (no result: BAZ2B block, HP1b chromo inh, JMJD2A Tudor, PLK1 PBD inh)
O=C(c1cn(Cc2ccccc2)c2ccccc12)C1CC1	PLK1 PBD inh 27µM
CN1C(=O)C(=Cc2ccc(N3CCOCC3)o2)C(=O)N(C)C1=O	Sfp inh inconclusive, G9a block inconclusive
Clc1ccc(C2CC3CCC2N3)cn1 (configuration not stated)	none (no result: BAZ2B block, HP1b chromo inh, JMJD2A Tudor, PLK1 PBD inh)
O=C(Nc1ccc2c(c1)OCCO2)c1cccn(Cc2cccc([N+](=O)[O-])c2)c1=O	JMJD2A Tudor inconclusive, G9a block inconclusive (no result: Sfp inh, PLK1 PBD inh)
CCCN1CCc2cc(O)cc3c2[C@H]1Cc1ccc(O)c(O)c1-3	HP1b chromo inh 11µM, JMJD2A Tudor 13µM, G9a block 1.1µM (no result: BAZ2B block, Sfp inh)
OC(CNCCc1c[nH]c2ccccc12)C(F)(F)F (configuration not stated)	none (no result: G9a block)
C[C@@]12CCC(O)C[C@H]1CCC1C2CC[C@]2(C)C(=O)CCC12 (some centres not stated)	none (no result: BAZ2B block, HP1b chromo inh, JMJD2A Tudor, G9a block, PLK1 PBD inh)
O=C(O)CCCC[C@H]1SC[C@H]2NC(=O)N[C@@H]21	G9a block 0.398µM (no result: BAZ2B block, HP1b chromo inh, JMJD2A Tudor, PLK1 PBD inh)
CCOC(=O)c1ccc(NC(=O)C2C3C=CC(O3)C2C(=O)O)cc1 (configuration not stated)	G9a block 35µM (no result: HP1b chromo inh, JMJD2A Tudor, PLK1 PBD inh)
CCN1C(=O)NC(=O)/C(=C\c2cn(CC(=O)N3CCCCC3)c3ccccc23)C1=O	PLK1 PBD inh inconclusive
CCC12CN3CC(CC)(CN(C1)C3c1c(C)[nH]c(=O)[nH]c1=O)C2=O (configuration not stated)	G9a block inconclusive (no result: Sfp inh, PLK1 PBD inh)
COCC(C)N(C(=O)CCl)c1c(C)csc1C (configuration not stated)	none (no result: BAZ2B block, HP1b chromo inh, JMJD2A Tudor, PLK1 PBD inh)
Cc1ccc(C)c(CN2C(=O)c3ccccc3Sc3ccc(C(=O)N4CCC5(CC4)OCCO5)cc32)c1	none (no result: Sfp inh, PLK1 PBD inh)
O=C(CSc1nnnn1-c1ccccc1)Nc1ccc(N2CCOCC2)c(Cl)c1	G9a block 13µM
CCOC(=O)C1CCN(/C=C2\C(=O)NC(=S)N(CC)C2=O)CC1	Sfp inh 79µM
